# Results from PubChem BioAssay.
# For some assays here: Measured potencies and affinities stand elsewhere. Active and inactive are the calls of the source.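 The calls were made as follows, unless noted: active = signal rise over 3 SD above mean of control wells given weak agonist, in both repeats and first screen; inactive = the rest.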
# Legend:
# [1] = system: TRPC4 beta (transient receptor potential cation channel C4), mouse; test: TRPC4 cation channel opening, retest – cell-based, Fluo4 calcium, HEK293 TRPC4beta/mu-opioid, duplicates, 10 µM, confirmation (AID 2426;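 active = fluorescence ratio normalized to control raised more than 50% in primary screen plus both repeat runs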;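 as to activation: percent rise of integrated ratio over buffer wells lacking compound which define 0%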); settings: Fluo4 calcium fluorescence, at 10 µM; hits give high values
# [2] = system: transient receptor potential cation channel C4 beta (TRPC4), mouse; test: TRPC4 cation channel opening, second retest – cell-based, second round, Fluo4, HEK293 TRPC4beta/mu-opioid, 1 µM, confirmation (AID 2461;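 active = primary screen active and over 50% activation in each of two duplicate runs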;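 as to activation: 0% = wells without test compound as baseline of integrated fluorescence ratio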); settings: Fluo4 calcium fluorescence, at 1 µM; hits give high values
# [3] = system: TRPC4 (transient receptor potential cation channel C4 beta), mouse; test: potentiation of DAMGO EC20 TRPC4 response – cell-based, second round, Fluo-4, HEK293 TRPC4beta/mu-opioid, 1 µM, confirmation (AID 2554;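 active = primary screen hit whose fluorescence ratio, in both repeats, exceeds the weak agonist control mean by 3 SD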); settings: DAMGO EC20, Fluo-4 calcium flux, at 1 µM; hits give high values
# [4] = system: TRPC4 beta (transient receptor potential cation channel C4), mouse; test: potentiation of DAMGO EC20 TRPC4 response – cell-based, Fluo-4, HEK293 TRPC4beta/mu-opioid, confirmation (AID 2555;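 active = primary screen hit whose calcium fluorescence ratio, in both repeats, exceeds the weak agonist control mean by 3 SD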); settings: DAMGO EC20, Fluo-4 calcium flux, at 10 µM; hits give high values
# [5] = molecular target: Short transient receptor potential channel 4 (Mus musculus) (UniProt Q9QUQ5); test: blockers of DAMGO-evoked TRPC4 calcium flux – cell-based, Fluo4, HEK293 TRPC4beta/mu-opioid, confirmation (AID 2636;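 active = calcium signal cut by more than 3 SD below the full-agonist control yet still positive, in both repeats and the earlier primary screen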); settings: at 10 µM; hits give high values
# [6] = molecular target: Short transient receptor potential channel 4 (Mus musculus) (UniProt Q9QUQ5); test: blockers of DAMGO-evoked TRPC4 calcium flux – cell-based, second round, Fluo4, HEK293 TRPC4beta/mu-opioid, 1 µM, confirmation (AID 2637;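 active = calcium signal ratio cut to more than 3 SD under the fully stimulated control mean yet still positive, in both repeats and the primary screen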); settings: at 1 µM; hits give high values
# [7] = molecular target: Short transient receptor potential channel 4 (Mus musculus) (UniProt Q9QUQ5); test: potentiation of DAMGO-evoked TRPC4 calcium signal – cell-based, HEK293 TRPC4/mu-opioid, Fluo-4 calcium, EC20 DAMGO, dose response (AID 434941;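 active = earlier screen potentiator hit that boosts the TRPC4 ion channel at some dose, with a dose response; inactive = no potentiation, no dose response, or not a prior hit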;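 also: calcium entry triggered by an EC20 dose of DAMGO at the co-expressed mu-opioid receptor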)
# [8] = molecular target: Short transient receptor potential channel 4 (Mus musculus) (UniProt Q9QUQ5); test: block of DAMGO-driven TRPC4 calcium entry – cell-based, HEK293 TRPC4/mu-opioid, Fluo-4 calcium, dose response (AID 434942;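 active = primary screen inhibitor hit that blocks the TRPC4 channel at some tested dose, yielding a dose curve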)
# [9] = molecular target: Short transient receptor potential channel 6 (Mus musculus) (UniProt Q61143); test: TRPC6 blockade by TRPC4 inhibitor hits – cell-based, HEK293, membrane potential dye, duplicate, selectivity assay for TRPC4 inhibitor project, confirmation (AID 434948;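 active = active in primary screen and both duplicates, each dropping signal beyond three positive-control SD with fluorescence still positive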); settings: HEK293 TRPC6, membrane potential dye fluorescence, at 10 µM, stimulated with maximal-effect acetylcholine; hits give high values
# [10] = molecular target: Short transient receptor potential channel 6 (Mus musculus) (UniProt Q61143); test: TRPC6 opening by TRPC4 activator hits – cell-based, HEK293, membrane potential dye, duplicate, selectivity assay for TRPC4 activator project, confirmation (AID 434950;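 active = membrane potential signal rise above negative control mean plus 3 SD in both duplicates, also active in the earlier TRPC4 screen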;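 as to activation: 0% = buffer only wells and 100% = acetylcholine maximal-effect wells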); settings: HEK293 TRPC6, membrane potential fluorescence, at 10 µM; activation: hits give high values; outcome: activation
# [11] = molecular target: Short transient receptor potential channel 6 (Mus musculus) (UniProt Q61143); test: positive modulators of mouse TRPC6 channel – HEK293 cells, membrane potential dye, duplicate, selectivity assay for TRPC4 potentiator project, confirmation (AID 434952;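 active = compound raising the membrane signal above positive-control mean plus 3 SD in both repeats, and a primary screen hit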); settings: HEK293 TRPC6, membrane potential dye fluorescence, at 10 µM, maximal acetylcholine added after compound; hits give high values
# [12] = molecular target: Short transient receptor potential channel 4 (Mus musculus) (UniProt Q9QUQ5); test: calcium flux activators in TRPC4/5HT1a cells, counter-screen for TRPC4 activator project, cell-based, second counter screen, HEK293 TRPC4/5HT1a, Fluo-4 (AID 434977;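 active = calcium signal rise above buffer-control mean plus 5 SD in both duplicates, and also a hit in the primary screen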;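 as to activation: plate controls were assay buffer for no effect and maximal serotonin response for full effect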); settings: Fluo-4 calcium flux, at 10 µM; hits give high values
# [13] = serotonin-gated TRPC4 signal block – cell-based, second counter screen, HEK293 TRPC4/5HT1a, Fluo-4, counter-screen for TRPC4 inhibitor project, confirmation (AID 434978;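 active = primary screen active whose calcium signal fell more than 3 SD beyond the full-serotonin control mean in both duplicate plates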;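 also: serotonin given first at submaximal then at maximal dose after compound preincubation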); settings: Fluo-4 calcium flux, at 10 µM, serotonin added to trigger calcium flux; hits give high values
# [14] = system: TRPC4 (mouse), co-expressed with 5HT1a in HEK293; test: enhancement of serotonin-evoked TRPC4 response – cell-based, second counter screen, HEK293 TRPC4/5HT1a, Fluo-4, counter-screen for TRPC4 potentiator project, confirmation (AID 434979); settings: Fluo-4 calcium flux, at 10 µM, serotonin added at its EC20 dose; hits give high values
# [15] = nonspecific calcium rise without TRPC4 – cell-based, HEK293 mu-opioid receptor line, counter-screen for TRPC4 activator project, confirmation (AID 449723;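 active = hit in primary screen, with calcium signal over 5 SD above buffer well mean in both duplicates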;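 also: counter screen cells carry the mu-opioid receptor alone and lack TRPC4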); settings: HEK293 mu-opioid cells, Fluo-4 calcium fluorescence, at 10 µM; hits give high values
# [16] = nonspecific potentiation of DAMGO calcium response – cell-based, HEK293 mu-opioid receptor line, counter-screen for TRPC4 allosteric potentiator project, confirmation (AID 449724;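 active = calcium signal rise more than 3 SD above the low-dose agonist control mean, in both duplicate plates and the primary screen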); settings: HEK293 mu-opioid receptor cells, Fluo-4 calcium flux, at 10 µM, compound added before EC20 DAMGO stimulus; hits give high values
# Short transient receptor potential channel 4 (Mus musculus), sequence (Q9QUQ5 whole entry, looked up): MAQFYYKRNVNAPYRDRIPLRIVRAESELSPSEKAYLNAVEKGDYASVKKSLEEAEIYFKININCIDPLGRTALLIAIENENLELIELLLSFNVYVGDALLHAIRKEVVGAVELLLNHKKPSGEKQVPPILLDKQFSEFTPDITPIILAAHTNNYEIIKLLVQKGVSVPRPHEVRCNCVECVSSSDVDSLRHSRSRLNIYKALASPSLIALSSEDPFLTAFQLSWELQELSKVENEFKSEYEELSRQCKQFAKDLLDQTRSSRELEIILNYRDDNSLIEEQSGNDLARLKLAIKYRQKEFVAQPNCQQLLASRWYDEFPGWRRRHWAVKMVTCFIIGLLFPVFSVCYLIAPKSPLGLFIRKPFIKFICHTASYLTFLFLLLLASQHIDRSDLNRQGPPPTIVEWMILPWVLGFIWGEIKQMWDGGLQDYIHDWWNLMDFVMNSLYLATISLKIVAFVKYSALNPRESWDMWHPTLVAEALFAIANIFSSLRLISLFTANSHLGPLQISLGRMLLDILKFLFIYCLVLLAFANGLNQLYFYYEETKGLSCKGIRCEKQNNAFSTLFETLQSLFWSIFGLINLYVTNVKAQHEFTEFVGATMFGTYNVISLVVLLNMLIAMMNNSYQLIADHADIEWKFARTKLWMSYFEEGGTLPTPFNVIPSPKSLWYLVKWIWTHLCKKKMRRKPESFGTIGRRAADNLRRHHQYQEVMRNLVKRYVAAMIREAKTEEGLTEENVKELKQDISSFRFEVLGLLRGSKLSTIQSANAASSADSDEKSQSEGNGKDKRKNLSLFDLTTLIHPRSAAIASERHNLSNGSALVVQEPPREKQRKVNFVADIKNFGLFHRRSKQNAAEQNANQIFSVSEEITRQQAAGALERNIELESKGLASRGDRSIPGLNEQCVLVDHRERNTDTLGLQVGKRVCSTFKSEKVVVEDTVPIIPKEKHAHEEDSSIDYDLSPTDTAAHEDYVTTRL
# Short transient receptor potential channel 6 (Mus musculus), sequence (Q61143 whole entry, looked up): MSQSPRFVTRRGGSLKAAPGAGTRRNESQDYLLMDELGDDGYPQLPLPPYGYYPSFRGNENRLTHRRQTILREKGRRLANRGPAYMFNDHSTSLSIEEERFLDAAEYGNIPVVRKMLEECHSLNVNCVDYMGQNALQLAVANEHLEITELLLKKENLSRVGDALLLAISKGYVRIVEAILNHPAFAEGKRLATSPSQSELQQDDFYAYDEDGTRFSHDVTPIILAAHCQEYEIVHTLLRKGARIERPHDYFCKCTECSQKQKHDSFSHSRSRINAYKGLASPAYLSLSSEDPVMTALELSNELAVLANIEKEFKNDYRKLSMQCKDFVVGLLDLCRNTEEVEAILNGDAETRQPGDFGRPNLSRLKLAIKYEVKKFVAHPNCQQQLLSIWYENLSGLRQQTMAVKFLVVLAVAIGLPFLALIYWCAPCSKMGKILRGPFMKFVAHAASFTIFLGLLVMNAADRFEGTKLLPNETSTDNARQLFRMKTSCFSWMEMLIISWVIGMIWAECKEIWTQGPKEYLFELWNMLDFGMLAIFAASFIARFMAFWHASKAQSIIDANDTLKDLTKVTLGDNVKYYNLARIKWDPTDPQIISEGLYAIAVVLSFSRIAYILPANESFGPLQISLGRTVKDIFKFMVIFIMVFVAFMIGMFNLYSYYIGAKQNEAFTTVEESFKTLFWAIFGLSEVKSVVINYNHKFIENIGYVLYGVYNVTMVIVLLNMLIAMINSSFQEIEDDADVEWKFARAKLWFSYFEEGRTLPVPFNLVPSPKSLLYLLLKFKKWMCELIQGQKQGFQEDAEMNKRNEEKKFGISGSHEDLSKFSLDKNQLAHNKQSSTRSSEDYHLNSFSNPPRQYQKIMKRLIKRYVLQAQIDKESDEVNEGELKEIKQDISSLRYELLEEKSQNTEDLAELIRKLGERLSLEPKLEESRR
smiles,measurement,setting,value
CCC1CCCCN1S(=O)(=O)c1ccc(C(=O)N(CCCN(C)C)c2nc3cc4c(cc3s2)OCO4)cc1 (configuration not stated),activation,[1],191% (active)
same,outcome,[2],inactive
same,outcome,[3],inactive
same,outcome,[4],inactive
same,outcome,[5],inactive
same,outcome,[6],inactive
same,outcome,[7],inactive
same,outcome,[8],inactive
same,outcome,[9],inactive
same,outcome,[10],inactive
same,outcome,[11],inactive
same,activation,[12],23.1% (active)
same,outcome,[13],inactive
same,outcome,[14],inactive
same,outcome,[15],inactive
same,outcome,[16],inactive
CC(C)C1CC(CCNCc2ccc(N(C)C)cc2)(c2ccccc2)CCO1 (configuration not stated),activation,[1],185% (active)
same,outcome,[2],inactive
same,outcome,[3],inactive
same,outcome,[4],inactive
same,outcome,[5],inactive
same,outcome,[6],inactive
same,outcome,[7],inactive
same,outcome,[8],inactive
same,outcome,[9],inactive
same,activation,[10],29% (active)
same,outcome,[11],inactive
same,activation,[12],31.2% (active)
same,outcome,[13],inactive
same,outcome,[14],inactive
same,outcome,[15],inactive
same,outcome,[16],inactive
COc1cc2ccccc2cc1C(=O)NCC(c1cccs1)N(C)C (configuration not stated),activation,[1],164% (active)
same,outcome,[2],inactive
same,outcome,[3],inactive
same,outcome,[4],inactive
same,outcome,[5],inactive
same,outcome,[6],inactive
same,outcome,[7],inactive
same,outcome,[8],inactive
same,outcome,[9],inactive
same,activation,[10],59.5% (active)
same,outcome,[11],inactive
same,outcome,[12],inactive
same,outcome,[13],inactive
same,outcome,[14],inactive
same,outcome,[15],inactive
same,outcome,[16],inactive
CN(C)C(CNC(=O)CCS(=O)(=O)c1ccccc1)c1ccccc1 (configuration not stated),activation,[1],77% (active)
same,activation,[2],75% (active)
same,outcome,[3],inactive
same,outcome,[4],inactive
same,outcome,[5],inactive
same,outcome,[6],inactive
same,outcome,[7],inactive
same,outcome,[8],inactive
same,outcome,[9],inactive
same,outcome,[10],inactive
same,outcome,[11],inactive
same,outcome,[12],inactive
same,outcome,[13],inactive
same,outcome,[14],inactive
same,outcome,[15],inactive
same,outcome,[16],inactive
O=C(c1sc2ccccc2c1Cl)N(Cc1ccccc1)C1CCS(=O)(=O)C1 (configuration not stated),outcome,[1],inactive
same,outcome,[2],inactive
same,outcome,[3],inactive
same,outcome,[4],inactive
same,outcome,[5],inactive
same,outcome,[6],inactive
same,outcome,[7],inactive
same,outcome,[8],inactive
same,outcome,[9],inactive
same,activation,[10],36% (active)
same,outcome,[11],inactive
same,outcome,[12],inactive
same,outcome,[13],inactive
same,outcome,[14],inactive
same,outcome,[15],inactive
same,outcome,[16],inactive
COc1ccc(CN2CCC(N(CCc3ccccc3)Cc3ccccc3)CC2)c(OC)c1,activation,[1],95% (active)
same,outcome,[2],inactive
same,outcome,[3],inactive
same,outcome,[4],inactive
same,outcome,[5],inactive
same,outcome,[6],inactive
same,outcome,[7],inactive
same,outcome,[8],inactive
same,outcome,[9],inactive
same,activation,[10],44% (active)
same,outcome,[11],inactive
same,outcome,[12],inactive
same,outcome,[13],inactive
same,outcome,[14],inactive
same,outcome,[15],inactive
same,outcome,[16],inactive
CCC(=O)N1CCc2cc(Br)cc(S(=O)(=O)NCCCN(C)Cc3ccccc3)c21,activation,[1],116% (active)
same,activation,[2],65% (active)
same,outcome,[3],inactive
same,outcome,[4],inactive
same,outcome,[5],inactive
same,outcome,[6],inactive
same,outcome,[7],inactive
same,outcome,[8],inactive
same,outcome,[9],inactive
same,activation,[10],55% (active)
same,outcome,[11],inactive
same,activation,[12],33.1% (active)
same,outcome,[13],inactive
same,potentiation,[14],26.2% (active)
same,outcome,[15],inactive
same,outcome,[16],inactive
CCN1CCN(c2ccc(S(=O)(=O)N3CCCCC3)cc2NC(=O)c2cccc(Cl)c2)CC1,activation,[1],63% (active)
same,outcome,[2],inactive
same,potentiation,[3],9% (active)
same,potentiation,[4],7% (active)
same,outcome,[5],inactive
same,outcome,[6],inactive
same,outcome,[7],inactive
same,outcome,[8],inactive
same,outcome,[9],inactive
same,outcome,[10],inactive
same,outcome,[11],inactive
same,activation,[12],17.8% (active)
same,outcome,[13],inactive
same,potentiation,[14],14.7% (active)
same,outcome,[15],inactive
same,outcome,[16],inactive
Cc1cc(OCCn2ccnc2)cc(C)c1Cl,activation,[1],146% (active)
same,outcome,[2],inactive
same,outcome,[3],inactive
same,outcome,[4],inactive
same,outcome,[5],inactive
same,outcome,[6],inactive
same,outcome,[7],inactive
same,outcome,[8],inactive
same,outcome,[9],inactive
same,activation,[10],42% (active)
same,outcome,[11],inactive
same,activation,[12],34.8% (active)
same,outcome,[13],inactive
same,outcome,[14],inactive
same,outcome,[15],inactive
same,outcome,[16],inactive
CN(C)CCCN(C(=O)c1ccc(Cl)s1)c1nc2cc3c(cc2s1)OCO3,activation,[1],63% (active)
same,outcome,[2],inactive
same,outcome,[3],inactive
same,outcome,[4],inactive
same,outcome,[5],inactive
same,outcome,[6],inactive
same,outcome,[7],inactive
same,outcome,[8],inactive
same,outcome,[9],inactive
same,outcome,[10],inactive
same,outcome,[11],inactive
same,outcome,[12],inactive
same,outcome,[13],inactive
same,outcome,[14],inactive
same,outcome,[15],inactive
same,outcome,[16],inactive
Cc1ccc(NC(=O)NCC(c2ccccc2)N(C)C)cc1 (configuration not stated),activation,[1],107% (active)
same,activation,[2],136% (active)
same,outcome,[3],inactive
same,outcome,[4],inactive
same,outcome,[5],inactive
same,outcome,[6],inactive
same,outcome,[7],inactive
same,outcome,[8],inactive
same,outcome,[9],inactive
same,activation,[10],38.5% (active)
same,outcome,[11],inactive
same,outcome,[12],inactive
same,outcome,[13],inactive
same,outcome,[14],inactive
same,outcome,[15],inactive
same,outcome,[16],inactive
Cn1c(N2CCN(C(=O)Nc3ccc(C(F)(F)F)cc3)CC2)nc2ccccc21,activation,[1],81% (active)
same,outcome,[2],inactive
same,outcome,[3],inactive
same,outcome,[4],inactive
same,outcome,[5],inactive
same,outcome,[6],inactive
same,outcome,[7],inactive
same,outcome,[8],inactive
same,outcome,[9],inactive
same,outcome,[10],inactive
same,outcome,[11],inactive
same,activation,[12],31.2% (active)
same,outcome,[13],inactive
same,outcome,[14],inactive
same,outcome,[15],inactive
same,outcome,[16],inactive
Cc1ccc(OCC(=O)N(C)CCc2ccccn2)cc1,activation,[1],133% (active)
same,outcome,[2],inactive
same,outcome,[3],inactive
same,outcome,[4],inactive
same,outcome,[5],inactive
same,outcome,[6],inactive
same,outcome,[7],inactive
same,outcome,[8],inactive
same,outcome,[9],inactive
same,outcome,[10],inactive
same,outcome,[11],inactive
same,activation,[12],45.5% (active)
same,outcome,[13],inactive
same,outcome,[14],inactive
same,outcome,[15],inactive
same,outcome,[16],inactive
O=C(NC(=S)NNC(=O)c1cccs1)c1ccc(Br)o1,activation,[1],202% (active)
same,outcome,[2],inactive
same,outcome,[3],inactive
same,outcome,[4],inactive
same,outcome,[5],inactive
same,outcome,[6],inactive
same,outcome,[7],inactive
same,outcome,[8],inactive
same,outcome,[9],inactive
same,outcome,[10],inactive
same,outcome,[11],inactive
same,activation,[12],117% (active)
same,outcome,[13],inactive
same,outcome,[14],inactive
same,activation,[15],28.6% (active)
same,outcome,[16],inactive
Cc1ccc(-n2cc(CNC(C)c3cnn(C)c3)c(-c3ccc(F)cc3)n2)cc1 (configuration not stated),activation,[1],232% (active)
same,activation,[2],103% (active)
same,outcome,[3],inactive
same,outcome,[4],inactive
same,outcome,[5],inactive
same,outcome,[6],inactive
same,outcome,[7],inactive
same,outcome,[8],inactive
same,outcome,[9],inactive
same,activation,[10],33% (active)
same,outcome,[11],inactive
same,activation,[12],5.72% (active)
same,outcome,[13],inactive
same,outcome,[14],inactive
same,outcome,[15],inactive
same,outcome,[16],inactive
Cc1cccc(OCCC(=O)NCC(c2ccccc2)N(C)C)c1 (configuration not stated),outcome,[1],inactive
same,outcome,[2],inactive
same,outcome,[3],inactive
same,outcome,[4],inactive
same,outcome,[5],inactive
same,outcome,[6],inactive
same,outcome,[7],inactive
same,outcome,[8],inactive
same,outcome,[9],inactive
same,activation,[10],52% (active)
same,outcome,[11],inactive
same,outcome,[12],inactive
same,outcome,[13],inactive
same,outcome,[14],inactive
same,outcome,[15],inactive
same,outcome,[16],inactive
Cc1cc2nc3s/c(=C/c4ccc(-c5ccccc5C(=O)O)o4)c(=O)n3c2cc1C,activation,[1],177% (active)
same,outcome,[2],inactive
same,outcome,[3],inactive
same,outcome,[4],inactive
same,outcome,[5],inactive
same,outcome,[6],inactive
same,outcome,[7],inactive
same,outcome,[8],inactive
same,outcome,[9],inactive
same,activation,[10],675% (active)
same,outcome,[11],inactive
same,activation,[12],112% (active)
same,outcome,[13],inactive
same,outcome,[14],inactive
same,activation,[15],136% (active)
same,outcome,[16],inactive
